From PubChem BioAssay AID1063 (University of Pittsburgh Molecular Library Screening Center, 2008)
Hit rate of the full screen: of about 200,000 compounds, about 18,000 (9%) were called active. Cut-off read from the data, not from the text of the source: active = inhibition above about 50%; inactive = the rest. The entries come from a sample that favours actives as a whole.

Assay: Leishmania major promastigote growth inhibition, primary screen (AID 1063);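 note: promastigotes grown with compound for 44 hours at 28 °C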
Details: Leishmania major promastigotes, resazurin fluorescence viability; at 10 µM; active compounds read high

SMILES	inhibition
c1ccc(-c2cc3c(NCC4COc5ccccc5O4)ncnc3s2)cc1 (stereo unspecified)	98.8% (active)
CC(=O)Nc1cccc(C(=O)Nc2nc(C)cs2)c1	11.8% (inactive)
Cc1ccc(C(=O)O)cc1NC(=O)c1ccc(Cn2nc(C)c(Cl)c2C)o1	-7.15% (inactive)
CN(C)CCCNC(=S)NCc1ccc(Cl)cc1	-5.52% (inactive)
CC(C)C1Nc2c(C(=O)O)cccc2C(Nc2ccccc2C(=O)O)C1(C)C (stereo unspecified)	0.14% (inactive)
COc1ccc(N2CCN(C(c3cc4ccc(C)cc4[nH]c3=O)c3nnnn3C3CCCC3)CC2)cc1 (stereo unspecified)	75.4% (active)
Cc1ccc(S(=O)(=O)N(C)C)cc1NC(=O)c1ccccc1Br	-1.67% (inactive)
CCNC(=O)COC(=O)CCNC(=O)c1cccc(C)c1	-5.94% (inactive)
Cn1nc(-c2ccccc2)c(CO)c1Sc1ccccc1	18.3% (inactive)
N#CC1=C(N)N(c2ccccc2)C2=C(C(=O)CCC2)C1c1ccccc1 (stereo unspecified)	69.2% (active)
Cc1ccc(C(=O)NC(=S)Nc2ccc(N3CCOCC3)cc2)cc1	-0.73% (inactive)
CCCCc1nnc(NC(=O)CSc2nc(N)cc(=O)[nH]2)s1	1.7% (inactive)
CC(=O)Nc1ccc(S(=O)(=O)Nc2ccc(-c3ccc4nnc(C)n4n3)cc2)cc1	-6.31% (inactive)
Cc1nc(N)c(Br)c(C)c1Br	1.28% (inactive)
COC(=O)/C(NC(C)=O)=C(\C)c1ccc(Cl)cc1	0.11% (inactive)
Cc1ccc(-c2nc(-c3cccnc3)sc2CC(=O)Nc2ccc(C)c(Cl)c2)cc1	78.2% (active)
C/C(=N/NC(=O)CCc1ccccc1)c1ccco1	11.8% (inactive)
COCCN(Cc1nc(-c2ccc(C(F)(F)F)cc2)no1)C(C)C	0.28% (inactive)
CCOC(=O)N/N=C/c1cccnc1	1.46% (inactive)
CCC(=O)N(Cc1cc2ccccc2[nH]c1=O)c1ccc(OC)cc1	11.3% (inactive)
CCN1CCN(C(=O)c2ccc(CN(c3ccc(C)c(C)c3)S(C)(=O)=O)cc2)CC1	3.09% (inactive)
COc1ccc(C(=O)CSc2nc(C)cc(C)n2)cc1[N+](=O)[O-]	16% (inactive)
Cc1ccc(S(=O)(=O)Nc2nc3ccccc3s2)cc1[N+](=O)[O-]	-8.33% (inactive)
CCNC(=O)CC1C(=O)N(c2ccc(OC)cc2)C(=S)N1CCc1ccncc1 (stereo unspecified)	-4.31% (inactive)
Cc1ccc(/C=N/NC(=O)C2=NNC(c3ccccc3)(c3ccccc3)C2)c(O)c1	100% (active)
CC(C)(C)c1cnnn1-c1ccc([N+](=O)[O-])cc1	-0.24% (inactive)
